Hit rate of the full screen: of about 69,000 compounds, about 420 (0.61%) showed an effect of 50% or more. For the sample, strong results were picked, then their nearest neighbours and some compounds at random.
Each compound was assayed against T1, Histidine--tRNA ligase (Leishmania infantum) (UniProt A4I591) (assay: Leishmania infantum Histidine tRNA synthetase (LdHisRS)). Details: 30 µM.
T1 sequence (whole entry): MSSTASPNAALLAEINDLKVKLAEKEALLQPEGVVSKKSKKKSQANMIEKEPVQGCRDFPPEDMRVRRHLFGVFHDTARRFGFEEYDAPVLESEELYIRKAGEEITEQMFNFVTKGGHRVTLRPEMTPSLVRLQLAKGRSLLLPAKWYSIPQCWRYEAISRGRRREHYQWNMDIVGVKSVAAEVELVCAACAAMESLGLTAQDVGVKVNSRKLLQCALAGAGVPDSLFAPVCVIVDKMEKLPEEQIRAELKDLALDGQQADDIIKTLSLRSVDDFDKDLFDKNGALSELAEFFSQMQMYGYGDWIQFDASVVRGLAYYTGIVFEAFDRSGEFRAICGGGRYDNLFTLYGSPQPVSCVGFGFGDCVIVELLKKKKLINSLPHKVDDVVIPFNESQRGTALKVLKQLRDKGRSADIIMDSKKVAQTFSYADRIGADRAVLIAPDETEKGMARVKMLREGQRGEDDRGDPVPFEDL
Format: functional
Parameters: scale not given: in the data most compounds retested in dose-response had high values

With O=C(c1cncc(N2CC[C@@]3(O)CCNC[C@H]3C2)n1)N1CCCC1 as the compound, how does the Percent Effect read?
Its Percent Effect is 0%.

Which Percent Effect does the source give for Cn1cccc(NC(=O)NCc2cccc(CO)c2)c1=O here?
The Percent Effect was 55%.

Which Percent Effect does the source give for O=C([C@@H]1COC[C@H]2CN(c3ccncn3)C[C@H]21)N1CCCC1 here?
The Percent Effect was 19.3%.

O=C(c1cnnn1-c1ccccc1)N1CCCC(c2ccn[nH]2)C1 (centres undefined) was tested. Which Percent Effect did it give?
The Percent Effect was 15.7%.

How did the Percent Effect turn out when COc1cc(CN2CCN(c3cccc(OC)c3)C(=O)C2)cc(OC)c1 was run?
Its Percent Effect is 18.3%.

With CCN(CC)C(CNC(=O)c1ccc(S(C)(=O)=O)cc1)c1ccco1 (centres undefined) as the compound, how does the Percent Effect read?
Its Percent Effect is 19.2%.

How did the Percent Effect turn out when NC(=O)c1cnc2n1CCN(C(=O)c1ccc(Cn3cccc3)cc1)C2 was run?
The Percent Effect was 63.2%.

For Cc1nccn1-c1cccc(C2CCCN(C(=O)c3cc[nH]n3)C2)n1 (centres undefined), which Percent Effect is on record?
Its Percent Effect is 17.1%.

With c1cc(-c2ccc3c(c2)CCC32CCN(c3nncs3)CC2)ccn1 as the compound, how does the Percent Effect read?
Its Percent Effect is 66.1%.

Which Percent Effect does the source give for COc1ccccc1CN1C(=O)O[C@@H]2CN(CC3CC3)C[C@@H]21 here?
Its Percent Effect is 10%.

How did the Percent Effect turn out when O=C(NCc1ccccn1)[C@]12COC[C@H]1CN(Cc1cccnc1)C2 was run?
Its Percent Effect is 11.1%.

How did the Percent Effect turn out when COc1ccc(NC(=O)Cn2nc(C)c(C)cc2=O)cc1OC was run?
The Percent Effect was 7.69%.

With COc1ccc(C(NCc2cccc(C#N)c2)C2CC2)cc1 (centres undefined) as the compound, how does the Percent Effect read?
Its Percent Effect is 3.8%.

Cc1c(CN2CCCCC2)c(O)n(CCO)c(=O)c1C#N was tested. Which Percent Effect did it give?
The Percent Effect was 55.9%.

For CC(C)c1cc(N2CCC(N)CC2)n2nccc2n1, which Percent Effect is on record?
The Percent Effect was 22.9%.

With CCC(C)Sc1ncc(-c2c(C#N)c(N)nc3c2COCC3)cn1 (centres undefined) as the compound, how does the Percent Effect read?
Its Percent Effect is 2.17%.

Which Percent Effect does the source give for Cc1nc2c(c(N3CCN(c4ncccc4C(N)=O)CC3)n1)CCNC2 here?
The Percent Effect was 12.9%.

With Cc1nnc(SCC(=O)c2cc3c(cc2Cl)NC(=O)C3)s1 as the compound, how does the Percent Effect read?
The Percent Effect was 2.63%.

CCCn1cc(NC(=O)c2cccc3cccnc23)ccc1=O was tested. Which Percent Effect did it give?
The Percent Effect was 75.9%.

For Cc1nc(CN2CCc3nn(C)c(=O)cc3C2)oc1C, which Percent Effect is on record?
Its Percent Effect is 14.9%.

Which Percent Effect does the source give for COCCNC(=O)[C@H]1C[C@@H]2CCN(c3nncs3)C[C@H]2O1 here?
The Percent Effect was 5.77%.

Which Percent Effect does the source give for O=C1CC(c2cccnc2)c2c(c(C(=O)O)cn2-c2ccc(Cl)cc2)N1 (centres undefined) here?
The Percent Effect was 27.2%.

With Cc1nnc(NCC(c2ccco2)N(C)C)c(C#N)c1C (centres undefined) as the compound, how does the Percent Effect read?
Its Percent Effect is 54.8%.

Which Percent Effect does the source give for CCOc1ccc(C(=O)N(CCOC)Cc2c(C)nn(CC)c2C)o1 here?
The Percent Effect was 63.3%.

CNc1cc(-c2cccc(CN)c2)c2cc[nH]c2n1 was tested. Which Percent Effect did it give?
Its Percent Effect is 68.7%.

How did the Percent Effect turn out when Cc1ocnc1C(=O)N1CCN(C(=O)CC(C)C)[C@@H]2CS(=O)(=O)C[C@@H]21 was run?
The Percent Effect was 6.67%.

For O=C(CC1CC1)N[C@@H]1CN(Cc2ccc(F)cc2)C[C@@H]2CCCO[C@@H]21, which Percent Effect is on record?
Its Percent Effect is 11.4%.

With O=C(c1ccccn1)N1CC[C@H]2[C@H]1CCN2S(=O)(=O)C1CC1 as the compound, how does the Percent Effect read?
The Percent Effect was 14%.

CNc1nc2c(s1)C(c1c(F)cccc1Cl)CC(=O)N2 (centres undefined) was tested. Which Percent Effect did it give?
Its Percent Effect is 120%.

For COc1ccc(Oc2nccc3occc23)cc1CN1CCCC1, which Percent Effect is on record?
Its Percent Effect is 58.1%.

For O=C(C1CCC1)N1C[C@@H]2CN(Cc3ccncc3)C(=O)[C@@H]2C1, which Percent Effect is on record?
The Percent Effect was 15.8%.

With COc1ccccc1C1CC(=O)Nc2nc(N3CCCCC3)sc21 (centres undefined) as the compound, how does the Percent Effect read?
Its Percent Effect is 118%.

With O=C(Cc1cccc(F)c1)N1C[C@H]2CN(Cc3ccccn3)C[C@H]2C1 as the compound, how does the Percent Effect read?
Its Percent Effect is 15.4%.

Which Percent Effect does the source give for O=C(Nc1ccccn1)c1csc(NC2CCCC2)n1 here?
The Percent Effect was 28.1%.

For Cc1ccc(S(=O)(=O)Nc2ccc(=O)n(C)c2)cc1, which Percent Effect is on record?
The Percent Effect was 77.5%.

How did the Percent Effect turn out when COCCn1ccc(NC(=O)Nc2ccccn2)n1 was run?
Its Percent Effect is 13.2%.

With CN1[C@H]2CC[C@@H]1CN(C(=O)c1sccc1S(N)(=O)=O)CC2 as the compound, how does the Percent Effect read?
The Percent Effect was -12.7%.

Which Percent Effect does the source give for c1cncc(N2CCCC3(CCN(CCN4CCCC4)CC3)C2)c1 here?
Its Percent Effect is 15.3%.

With CC(C)Nc1nc(N2CCCC2)nc2c1CN(C)CC2 as the compound, how does the Percent Effect read?
The Percent Effect was 5.56%.

Which Percent Effect does the source give for O=C1CC[C@H]2[C@H](CCN2C(=O)C2CCOCC2)N1Cc1ccncc1 here?
Its Percent Effect is 17.5%.

Which Percent Effect does the source give for CCCn1nc2c(cc1=O)CN(Cc1nc(C)c3ccccc3n1)CC2 here?
Its Percent Effect is 27.1%.

Which Percent Effect does the source give for Nc1ccnc(-c2cc(NC3CCNCC3)nc3[nH]ccc23)c1 here?
Its Percent Effect is 41%.

With Cc1ccccc1CC(C)(C)NC(=O)CCOc1cccc(C(N)=O)c1 as the compound, how does the Percent Effect read?
Its Percent Effect is 1.3%.

c1ccc(-c2noc(CN3CCc4cncnc4C3)n2)nc1 was tested. Which Percent Effect did it give?
Its Percent Effect is 36%.

Cc1noc(C)c1CN1CCc2nn(C(C)C)c(=O)cc2C1 was tested. Which Percent Effect did it give?
Its Percent Effect is 53%.

How did the Percent Effect turn out when O=C(C1=CCCC1)N1C[C@H](Oc2cccnc2)[C@H]2OCCC[C@H]21 was run?
The Percent Effect was 3.85%.

With COc1ccc(CN2CCO[C@@H]3C[C@@H](C(=O)NC(C)C)C[C@H]32)cc1 as the compound, how does the Percent Effect read?
The Percent Effect was 25%.

For Cc1cccc(CN2C(=O)CO[C@@H]3CN(Cc4nccn4C)C[C@H]32)c1, which Percent Effect is on record?
Its Percent Effect is 17.3%.

How did the Percent Effect turn out when CCN(CC)Cc1cn2c(n1)CN(C(=O)c1cnccn1)CC2 was run?
The Percent Effect was 9.02%.

For Cc1ccc(CN2Cc3ccccc3O[C@]3(CC[C@H](CO)CC3)C2)s1, which Percent Effect is on record?
Its Percent Effect is 16.5%.

For O=C(c1cnccn1)N1C[C@@H]2[C@@H](C1)OCC(=O)N2CC1CCCC1, which Percent Effect is on record?
Its Percent Effect is -944%.

Cn1ncc2c1NC(=O)CC2c1c(Cl)cccc1Cl (centres undefined) was tested. Which Percent Effect did it give?
The Percent Effect was 25%.

With Cc1nc[nH]c1CN1C[C@@H]2CC[C@H](C1)N(C(=O)CCc1cnn(C)c1)C2 as the compound, how does the Percent Effect read?
Its Percent Effect is 16.4%.

For Cc1ccc(-n2c(COCC(=O)O)nc3c(C)cccc32)nc1, which Percent Effect is on record?
The Percent Effect was 25%.

Which Percent Effect does the source give for COc1cccc(CNc2cc(C)nc(-c3ccncc3)n2)c1O here?
The Percent Effect was 19.2%.

How did the Percent Effect turn out when Clc1cc(NCc2nccs2)nc2[nH]ccc12 was run?
Its Percent Effect is 22.9%.

How did the Percent Effect turn out when Cc1nc(O)cc(CCNC(=O)CC[C@@H]2CCCN3CCCC[C@H]23)n1 was run?
The Percent Effect was 5.38%.

How did the Percent Effect turn out when O=S(=O)(N1CCCC1)N1C[C@@H](c2cccc(F)c2)[C@@H]2NCCCCC[C@H]21 was run?
Its Percent Effect is -7.37%.

For CC(=O)N1CCCCC[C@@H]2[C@@H]1[C@H](c1cccc(F)c1)CN2CCC(N)=O, which Percent Effect is on record?
Its Percent Effect is 13%.

How did the Percent Effect turn out when CN(C)CCn1c(=O)oc2ccc(NC(=O)C3CCCO3)cc21 (centres undefined) was run?
The Percent Effect was 53.4%.

For O=C1CC(c2ccccc2)c2sc(C(=O)O)c(-c3ccccc3)c2N1 (centres undefined), which Percent Effect is on record?
The Percent Effect was 13%.

How did the Percent Effect turn out when Cc1ccc(CN2C[C@H](N(C)Cc3cncnc3)[C@H]3OCCC[C@H]32)o1 was run?
The Percent Effect was 15.4%.

How did the Percent Effect turn out when Cc1ccc(OCCC(=O)NC2CC(=O)N(C)C2)cc1C (centres undefined) was run?
The Percent Effect was 12.7%.

With NC(=O)c1cc(-n2cc(-c3cccc(C(=O)O)c3)cn2)cs1 as the compound, how does the Percent Effect read?
Its Percent Effect is 10.5%.

For CC1(C)[C@H]2CC=C(CN3CCCn4nc(CNS(C)(=O)=O)cc4C3)[C@@H]1C2, which Percent Effect is on record?
The Percent Effect was 10.6%.

Which Percent Effect does the source give for CN1CCN(Cc2cnn(-c3ccccc3Cl)c2)[C@H]2CS(=O)(=O)C[C@H]21 here?
Its Percent Effect is 5.71%.

Which Percent Effect does the source give for Cc1cncc(C(=O)N2C[C@@H]3CN(S(C)(=O)=O)CCO[C@@H]3C2)c1 here?
Its Percent Effect is 15.1%.

COc1ccsc1C(=O)Nc1cc(Cl)c(=O)n(C)c1 was tested. Which Percent Effect did it give?
Its Percent Effect is 103%.

Cc1ccc(CN2CC[C@H]3[C@@H]2CCC(=O)N3CCN2CCCC2)s1 was tested. Which Percent Effect did it give?
Its Percent Effect is 5.11%.

Source: ChEMBL document CHEMBL3988442, “University of Dundee, Small-Polar-MMV Screening Library” (2021)
